# Pf growth 48h – P. falciparum growth inhibition at 48 hours (one generation); AID 504832; 310,000 compounds, 5.9% hits; Potency, µM (highest dose often 28.7 µM), for inactives: at the top dose activity change, negative = inhibition, actives largely listed as inhibitors; P. falciparum luciferase growth in erythrocytes, 48 h; note: potency is the fitted concentration of half-maximal effect; % is set by controls: 0 for no effect and ±100 for the full control effect
#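 Luciferase-expressing parasites in RBCs, 2% Hct / 0.1% parasitemia final; RPMI 1640 + 0.5% Albumax; 37 C, 5% CO2, one generation; luminescence read-out, lower signal = inhibition.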
# HCV inhibitor – blocks hepatitis C virus. 340,000 compounds, 3.4% hits. Huh7.5.1 HCVcc-Cre infection, luciferase reporter, 44 h. Potency, µM (highest dose often 41.8 µM), for inactives: at the highest dose activity change, negative = inhibition, usual class: inhibitors. AID 651820; note: potency is the fitted concentration of half-maximal effect; % is set by controls: 0 for no effect and ±100 for the full control effect
#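 Seed cells (1,000/well) for 4 h; treat with compound and infect with HCVcc-Cre, moi about 0.5. Incubate 44 h, then detect luciferase activity.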
# Pf growth 96h – P. falciparum growth inhibition at 96 hour, primary screen for plastid delayed-death inhibitors; P. falciparum luciferase reporter growth, 96 h; Potency, µM (doses to about 28.7 µM), for the others: top-dose activity change, negative = inhibition, usual class: inhibitors; 320,000 compounds, 6.9% hits; AID 504834; note: potency is the fitted concentration of half-maximal effect; % is set by controls: 0 for no effect and ±100 for the full control effect
#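 Plates of compound plus infected erythrocytes (2% hematocrit, 0.05% parasitemia final) incubate 96 hours, 37 C, 5% CO2. Detection reagent added; reduced luminescence from the parasites' luciferase reporter flags inhibition.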
# Sm TGR block – blocks Schistosoma mansoni thioredoxin glutathione reductase. AID 485364. Q962Y6. purified TGR, DTNB reduction, TNB absorbance 405 nm. Potency, µM (doses to about 114 µM), for the others: top-dose activity change, negative = inhibition, most hits filed as inhibitors. 360,000 compounds, 3% hits; note: potency is the fitted concentration of half-maximal effect; % is set by controls: 0 for no effect and ±100 for the full control effect; nearly all actives have a fitted effect of over 60% in size
#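 TGR 20 nM + NADPH 100 uM (dispensed conc.), cpd preinc 15 min RT; start with NADPH (500 uM addition) then DTNB (15 mM addition). Kinetic TNB absorbance, 405 nm filter. Four-parameter Hill fit across titration.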
# SARS PLpro yeast – SARS-CoV PLP inhibition in yeast; 330,000 compounds, 0.19% hits; S. cerevisiae expressing SARS-CoV PLpro, growth rescue; Potency, µM (series often up to 32.9 µM), without a hit: at the highest dose activity, positive = growth rescue, usual class: activators; AID 485353; calls by dose curve; note: potency is the fitted concentration of half-maximal effect; 0% is about no effect; nearly all actives have a fitted effect of over 55% in size
# HCMV inh – human cytomegalovirus inhibition | 410,000 compounds, 4.5% hits | HFF cells, HCMV-luciferase reporter, 72 h; stronger effect = lower value | activity change, negative = inhibition, % at 57.5 µM; in the data active = activity change below about -60%; inconclusive = no clear call, values can overlap the other calls; inactive = above about -39%; note: % is set by controls: 0 for no effect and ±100 for the full control effect
#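 Cell-based, HFFs, 1000 cells/well, 16 h 37C; cpds in DMSO + HCMV-luc, MOI 1 PFU/cell; 72 h 37C; OneGlo luminescence after 5 min RT; norm. to buffer vs Salinomycin 10uM.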
# * marks the source's active call; other numbers are inactive results; ? = inconclusive; . = no result given; [ ] = remark or other dose. Sampled rows, rich in hits. Any-hit rate of the full collection: about 15%. Unless noted, calls come from the whole dose curve; as a rule, active = well fitted curve in the direction sought with a large enough effect; inconclusive = small, poorly fitted or top-dose-only effect, or another doubt; inactive = no such curve, though single readings can be large; an effect the other way counts as inactive or inconclusive.
SMILES,Pf growth 48h,HCV inhibitor,Pf growth 96h,Sm TGR block,SARS PLpro yeast,HCMV inh
CCCCC(c1nnnn1CC1CCCO1)N1CCN(Cc2ccccc2)CC1 (configuration not stated),?,-18%,?,-13%,-7%,-27
Cc1[nH]c(C)c(C(=O)/C=C/c2ccc([N+](=O)[O-])cc2)c1C,?,?,-22%,?,-14%,-101*
Cc1ccc(C(NC(=O)c2ccccc2)C(Cl)Cl)cc1 (configuration not stated),?,?,4.1µM*,-12%,-14%,25
CCc1ccccc1NC(=O)CCn1cccn1,.,.,.,9%,.,33
CCCCc1ccc(NC2=NCC(=O)N2CCc2ccccc2)cc1,?,?,?,6%,-1%,5
CCOC(=O)c1c(NC(=O)CSc2nc3ccccc3c(=O)n2-c2ccccc2)sc(C(C)=O)c1C,0.21µM*,3%,2.3µM*,1%,6%,-27
CSCCCNC(=O)c1ccc(OC2CCN(CCc3ccccc3)CC2)cc1,?,3%,13µM*,10%,0%,0
NC(=O)c1ccc(-c2nnc(Nc3ccc(S(N)(=O)=O)cc3)c3ccccc23)cc1,?,-2%,19%,-13%,1%,-12
CCC(=O)N1c2ccccc2NC2=C(C(=O)CC(C)(C)C2)C1c1ccc(O)c(OC)c1 (configuration not stated),11%,28%,11%,-18%,2%,-5
O=C(Nc1ccc(F)cc1)c1ccc(CN2CCc3ccccc3C2)cc1,-30%,5.6µM*,?,6%,-2%,0
O=C(NCc1ccc(F)cc1)c1ccc(CS(=O)(=O)Cc2ccccc2F)o1,-21%,?,?,40µM*,4%,-30
Cc1ccc(NC(=O)CSc2nccn2C2CCCC2)cc1,.,.,.,4%,.,-34
N#Cc1ccc(S(=O)(=O)N2CCC(C(=O)N3CCN(Cc4ccc5c(c4)OCO5)CC3)CC2)cc1,?,10µM*,?,-2%,-6%,?
CC1(C(=O)NS(=O)(=O)C2CC2)CCCN(C(=O)c2ccco2)C1 (configuration not stated),.,.,.,.,.,11
Cc1cccc(Nc2nnc(SCC(=O)Nc3cccc(S(=O)(=O)N4CCCCC4)c3)s2)c1,29%,13µM*,-16%,-9%,3%,-8
CN1CCc2c(sc(NC(=O)c3ccco3)c2C(N)=O)C1,?,.,?,0%,1%,16
CCC(C)NC(=O)CSc1nc2cc3c(cc2c(=O)n1CCCCCC(=O)NCc1ccc(OC)cc1)OCO3 (configuration not stated),.,.,.,2%,.,28
Cc1ccc(-n2cc(CN(C)Cc3ncc[nH]3)c(-c3cccc(C)c3)n2)cc1,2.6µM*,?,0%,2%[57.1 µM],0%,?
Cc1[nH]c2ccccc2c1C(=O)C(=O)N1CCCc2ccccc21,?,-7%,10µM*,8%,-38%,-36
COc1ccc(CC(=O)Nc2cccc(SC)c2)cc1OC,-4%,4µM*,-12%,?,1%,-66*
CCn1cc(C(=O)NCCc2ccc(OC)c(OC)c2)c(=O)c2cc(S(=O)(=O)N3CCc4ccccc4C3)ccc21,.,.,.,1%,.,-26
COc1cc(NC(=S)Nc2ccccn2)cc(OC)c1,?,?,-21%,-26%,27%,69
O=C(COC(=O)c1c2c(nc3ccccc13)/C(=C/c1ccco1)CC2)NC1CCCC1,-19%,?,?,5µM*,0%,-12
O=C1CCN(Cc2nc(-c3ccc(Cl)cc3)no2)CCN1,20%,?,10µM*,-24%,0%,-29
O=C(Nc1ccccc1)C1=C[C@H](C2CCCCC2)C[C@H](OCCCCO)O1,.,3%,.,.,.,-76*
SMILES,Pf growth 48h,HCV inhibitor,Pf growth 96h,Sm TGR block,SARS PLpro yeast,HCMV inh
COc1ccccc1-c1cnc(C(O)c2cc(C)c(OC)c(C)c2)[nH]1 (configuration not stated),.,.,.,.,.,-22
Cc1ccc2nc3sc(C(=O)Nc4c(C)[nH]c(=O)[nH]c4=O)c(N)c3cc2c1,35%,4%,8.3µM*,2%,6%,-18
O=C(O)CN1C(=O)NC2(CCc3ccccc32)C1=O (configuration not stated),22%,10%,39%,-6%,?,-14
Cn1c(SCc2nc3ccccc3s2)nnc1-c1cccs1,-25%,7%,.,0%,?,8
O=C(CCc1ccccc1)Nc1cc(C(=O)O)cc(C(=O)O)c1,24%,7%,1.5µM*,12%,-1%,17
O=C1CC(c2nc3ccccc3[nH]2)CN1c1ccccc1F (configuration not stated),6%,7%,2%,-8%,-2%,19
CC(Sc1nc2ccccc2c(=O)n1CC1CCCO1)C(=O)N(C)Cc1ccccc1 (configuration not stated),?,?,10µM*,8%,3%,-36
CC(C)c1ccc(CNc2nc(NCC3CC3)nc3ccsc23)cc1,.,.,.,.,.,-62*
COc1ccc(Cn2cc(CN3CC(N4CCN(Cc5ccccc5F)CC4)CS3(=O)=O)nn2)cc1 (configuration not stated),.,.,.,.,.,-23
Cc1ccc(-c2nc3c(c(=O)c4ccccc4n3C)c(=O)n2-c2ccccc2)cc1,-4%,11%,?,-6%,5%,?
CCCNC(=O)c1nnc2n1CCN(C(=O)c1ccc3sccc3c1)C2,.,.,.,.,.,-8
CC1C(=O)N2CCCc3cc(NC(=O)COc4ccc(Cl)cc4)cc1c32 (configuration not stated),?,?,15µM*,-9%,-6%,3
NC1CCc2cc(O)c(O)cc2C1 (configuration not stated),?,0%,10%,45µM*,3%,34
COc1ccc(/C=N\NC(=O)c2ccc([N+](=O)[O-])cc2)cc1COc1c(F)c(F)cc(F)c1F,?,1.6µM*,?,-4%,2%,19
CC(=O)N1N=C(c2ccc([N+](=O)[O-])cc2)CC1c1ccccc1Cl (configuration not stated),?,-27%,-27%,-29%,-12%,3
COc1ccc(CNc2oc(/C=C/c3cccc(OC)c3)nc2C#N)cc1,.,.,.,-2%,.,38
CCOC(=O)c1cnc(SC)nc1Oc1cccc(NS(=O)(=O)c2ccc(F)cc2)c1,-73%,?,?,9%,15%,-19
CN(C(=O)c1cccc(NC(=O)Cc2ccc(NC(=O)C3CCN(S(=O)(=O)c4cccc([N+](=O)[O-])c4)CC3)cc2)c1)C1CCC1,.,?,.,.,.,-7
CC1CCN(C(=O)CCNS(=O)(=O)c2ccc(Br)cc2)CC1,?,15%,?,4%,-1%,-37
